These molecules were tested on BRSK2.
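Also: kd values determined as follow-up on hits from a single-replicate KINOMEscan panel screen.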

Row | Structure (SMILES) | Kd
1 | O=c1cc(N2CCOCC2)nc2n(Cc3ccccc3F)ccn12 [GSK2297428] | > 10 µM
2 | Cc1ccccc1Cn1ccn2c(=O)cc(N3CCOCC3)nc12 [GSK2269905] | > 10 µM
3 | COc1cccc(NC(=O)Nc2ccc(C)c(-c3ccc(C(=O)Nc4ccncc4)cc3)c2)c1 [GSK1398474] | > 10 µM
4 | COc1ccc(-c2coc3ccc(-c4nnc(C)o4)cc23)cc1 | > 10 µM
5 | c1ccc(-c2ccnc3[nH]ccc23)cc1 [SB-693578] | > 10 µM

These molecules were tested on BUB1.

Row | Structure (SMILES) | Kd
6 | CCCCc1nn2ncccc2c1-c1ccnc(NC2CC2)n1 [GW684374] | 3.3 µM
7 | Fc1ccc(-c2nc[nH]c2-c2ccncc2)cc1 [SB-217360] | 0.89 µM
8 | CSc1ccc(-c2nc3n(c2-c2ccncc2)CCC3)cc1 [SKF-105561] | 0.26 µM
9 | COc1cc2ncnc(Nc3cccc(Br)c3)c2cc1OC.Cl [GI230329] | 0.13 µM
10 | CS(=O)(=O)Cc1ccc(Nc2nccc(-c3c(-c4cccc(NC(=O)C5CCCCC5)c4)nn4ncccc34)n2)cc1 [GSK350559] | 0.029 µM
11 | COc1ccc2cc(-c3nc(-c4ccccc4C(C)C)[nH]c3-c3ccncc3)ccc2c1 [SB-660566] | 0.47 µM

The molecules below were run on CAMK2A.

Row | Structure (SMILES) | Kd
12 | COC(=O)c1cccc(NC(=O)NC2CCN(c3ccnc(Nc4ccc(OC)cc4)n3)C2)c1 (stereo not shown) [GSK1379746] | > 10 µM
13 | Cc1ccc(NC(=O)c2ccc(Cl)cc2)cc1-c1ccc(C(=O)Nc2ccncc2)cc1 [GSK1398467] | > 10 µM
14 | CNc1nc(-c2ccc3c(N)n[nH]c3c2)cc(N2C[C@@H](C(=O)Nc3ccccc3)CC[C@H]2C)n1 [GSK2298859] | > 10 µM
15 | O=C(Nc1n[nH]c2nc(-c3cccs3)c(Br)cc12)C1CC1 [SB-735297] | > 10 µM

These molecules were tested on CAMK2B.

Row | Structure (SMILES) | Kd
16 | COC(=O)c1cccc(NC(=O)NC2CCN(c3ccnc(Nc4ccc(OC)cc4)n3)C2)c1 (stereo not shown) [GSK1379746] | > 10 µM
17 | Cc1ccc(NC(=O)c2ccc(Cl)cc2)cc1-c1ccc(C(=O)Nc2ccncc2)cc1 [GSK1398467] | > 10 µM
18 | CNc1nc(-c2ccc3c(N)n[nH]c3c2)cc(N2C[C@@H](C(=O)Nc3ccccc3)CC[C@H]2C)n1 [GSK2298859] | > 10 µM
19 | O=C(Nc1n[nH]c2nc(-c3cccs3)c(Br)cc12)C1CC1 [SB-735297] | > 10 µM
